# Screens: PubChem, National Center for Advancing Translational Sciences (NCATS)
# DRD3 antagonist: qHTS of D3 Dopamine Receptor Antagonist: qHTS; D(3) dopamine receptor (Homo sapiens), P35462; D3R cells, DiscoveRx beta-arrestin luminescence, antagonist mode; stronger effect = lower value; max response, negative = inhibition, %; 2.5% of 360,000 active; in the data active = max response below about -50%; inconclusive = no clear call, values can overlap the other calls; also: % is scaled to controls: 0 for no effect and ±100 for the full control effect
# Target sequence (P35462 whole entry, looked up): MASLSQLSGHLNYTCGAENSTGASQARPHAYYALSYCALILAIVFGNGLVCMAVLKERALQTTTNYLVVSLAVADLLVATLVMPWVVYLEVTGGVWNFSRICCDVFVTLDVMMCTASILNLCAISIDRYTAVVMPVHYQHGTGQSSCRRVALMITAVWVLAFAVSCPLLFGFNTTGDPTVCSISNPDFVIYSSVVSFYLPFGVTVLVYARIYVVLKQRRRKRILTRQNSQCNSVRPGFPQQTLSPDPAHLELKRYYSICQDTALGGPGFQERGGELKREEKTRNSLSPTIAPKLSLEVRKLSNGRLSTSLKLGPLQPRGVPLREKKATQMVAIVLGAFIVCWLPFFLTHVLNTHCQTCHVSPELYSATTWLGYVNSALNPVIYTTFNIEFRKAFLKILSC
#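 Cells plated overnight at 1500 cells/well, then exposed to library compounds with dopamine controls for 90 minutes at 37 degrees C. DiscoveRx reagent added for 30–60 minutes at room temperature; luminescence read, quantitative HTS format.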
# ATXN2 expr inh: Primary qHTS for Inhibitors of ATXN expression; HEK-293 ATXN2-luciferase reporter, luminescence, 24 h; Potency, µM (titrated, usually from 57 µM), without a hit: at the highest dose activity change, negative = inhibition, actives largely listed as inhibitors; 0.72% of 360,000 active; AID 1745845, 2022; also: potency is read from the fitted curve at half-maximal effect; % is scaled to controls: 0 for no effect and ±100 for the full control effect; nearly all actives have a fitted effect of over 55% in size
#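 ATXN2-luciferase reporter cells (luciferase flanked by upstream and downstream ATXN2 gene portions) were treated 24 h at 37 °C with compounds at up to 57 uM. SteadyGlo luminescence gave expression; GF-AFC fluorescence gave viability.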
# DRD3 agonist: qHTS of D3 Dopamine Receptor Agonist: qHTS; D3R DiscoveRx beta-arrestin cells, luminescence, 90 min; max activation, %; 0.58% of 410,000 active; AID 652048, 2013; in the data active = max activation above about 30%; also: 0% is about no effect
#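 Cells at 1500/well, incubated overnight, then treated with pinned compounds (dopamine as control) for 90 min at 37 degrees C. DiscoveRx reagent added for 30 - 60 minutes at room temperature; luminescence read.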
# S2 tox: Viability Counterscreen for Primary qHTS for Inhibitors of ATXN expression; S2 cells (HEK-293 line with an ATXN2-luciferase reporter) viability, CellTiter-Fluor protease fluorescence, 24 h; 0.49% of 400,000 active; Potency, µM (top dose mostly 56.7 µM), most hits filed as cytotoxic; also: potency is read from the fitted curve at half-maximal effect; nearly all actives have a fitted effect of over 40% in size
# HepG2 viability: qHTS for Inhibitors of TGF-b: Cytotox Counterscreen. HepG2 CAGA-GFP viability, ATP luminescence, 18 h. Potency, µM (titrated, usually from 46.1 µM), for inactives: top-dose activity change, negative = cytotoxicity, usual class: cytotoxic. 0.76% of 410,000 active; also: potency is read from the fitted curve at half-maximal effect
#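 CellTiter-Glo luminescence gave cytotoxicity after 18 hours at 37 degrees C. The cells were HepG2 CAGA-GFP in 1% FBS DMEM, stimulated with 500 pg/mL TGF-beta after compound addition. %Activity was normalised to no-cell wells (complete cell-killing) and DMSO (no toxicity), and curves were fitted and classified.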
# TGFb SMAD3 inh: qHTS for Inhibitors of TGF-b; AID 588855, 2011; 1.2% of 410,000 active; Potency, µM (doses to about 46.1 µM), for the others: at the highest dose activity, negative = inhibition, actives largely listed as inhibitors; HepG2 CAGA-GFP TGF-b/SMAD3 reporter, GFP fluorescence, 18 h; TGF-beta stimulated, 500 pg/mL final; also: potency is read from the fitted curve at half-maximal effect; % is scaled to controls: 0 for no effect and ±100 for the full control effect; nearly all actives have a fitted effect of over 65% in size
#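 Read-out: total well GFP (ex488/em500-530) summed from mean per-cell fluorescence. Cells: HEPG2 CAGA-GFP, 1% FBS DMEM, 18 h at 37 degrees C with 500 pg/mL final TGF-beta. Unstimulated wells served as the full-inhibition control; stimulated DMSO wells = 0%.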
# Starred values were filed as active, the others as inactive; i = inactive; ? = inconclusive; · = no result shown; ! = not active in a repeat. In the library only some 4.7% were active in any assay of this set; here they are far more common. Unless noted, calls follow the shape of the dose curve; as a rule, active = well fitted curve in the direction sought with a large enough effect; inconclusive = small, poorly fitted or top-dose-only effect, or another doubt; inactive = no such curve, though single readings can be large; an effect the other way counts as inactive or inconclusive.
SMILES,DRD3 antagonist,ATXN2 expr inh,DRD3 agonist,S2 tox,HepG2 viability,TGFb SMAD3 inh
COc1cccc(CNC(=O)c2c(OC)cc(=O)n3c2CCN(C(=O)c2ccc(Cl)cc2)CC3)c1,·,·,·,i,·,·
Cc1ccccc1-c1nc2c(=O)n(C)c(=O)nc-2n(C)n1,·,·,·,·,1.1µM*,0.63µM*
CCOC(=O)N1CCN(C(=O)Cc2ccc(C)cc2)CC1,-58*,3%,1,i,-18%,2%
O=C(Cn1cc(SCc2ccccc2F)c2ccccc21)N1CCCCC1,·,·,4,·,-18%,?
O=C(CCN1CCCCCC1)Nc1ccc(F)cc1,-84*,6%,-37,i,-30%,8%
O=S(=O)(O)CCSSCCS(=O)(=O)O,·,6%,·,·,·,·
O=C(O)CNC(=O)C1CCCN1C(=O)CNC(=O)OCc1ccccc1 (stereo unspecified),29,2%,4,i,4%,15%
COc1cccc(C(=O)CN2CCN(S(=O)(=O)c3ccc(Cl)cc3)CC2)c1,·,2%,4,i,-1%,?
Cc1ccc2nc(Nc3nc(-c4ccccc4)cc(=O)[nH]3)nc(C)c2c1,-2,-25%,2,i,3%,?
CCN(CC)C(=O)C1CCCN(C/C=C/c2ccccc2[N+](=O)[O-])C1 (stereo unspecified),-12,-11%,-8,?,-13%,3%
Cc1ccc(NS(=O)(=O)c2cccc(C(=O)NCC(c3cccs3)N(C)C)c2)cc1 (stereo unspecified),-24,-20%,-18,?,-42%,-22%
CC(C)(C)c1cc(CCC(=O)NNC(=S)NC(=O)c2ccccc2)cc(C(C)(C)C)c1O,-79*,-12%,-20,i,-26%,-23%
Cc1ccnc2c(Cl)ccc(Cl)c12,·,·,·,·,-20%,-15%
CCOc1ccc(Nc2nc(C)c(NC(=O)c3cccc(F)c3)c(Nc3ccc(OCC)cc3)n2)cc1,·,-9%,-6,i,-36%,?
CCCc1c(C(=O)N/N=C(\C)c2ccc(O)cc2)nnn1-c1nonc1N,-10,8%,-3,i,-9%,-8%
O=C(Nc1ccncc1)c1ccccc1F,9,8%,-4,i,-41%,-2%
Cc1cc(NC(c2cccnc2)c2ccc3cccnc3c2O)no1 (stereo unspecified),-24,4µM*,2,i,4%,-29%
COc1ccc(-c2ccoc2)cc1C1C2C=CCC(C)C2C(=O)N1Cc1ccccc1 (stereo unspecified),·,·,·,·,-28%,16µM*
CCN(CC)C(=O)C1CCCN(c2ncnc3c2cnn3-c2ccc(Cl)cc2)C1 (stereo unspecified),13,13µM*,-6,?,-25%,-2%
Cc1ccc(S(=O)(=O)N(CC(=O)NCc2cccs2)c2ccccc2)cc1,-66*,-19%,-30,i,-12%,-2%
COc1cccc(-c2nn(C)c3sc(C(=O)NCCCN(C)Cc4ccccc4)cc23)c1,-53*,28µM*,-16,?,-22%,-11%
COC(=O)c1ccc(COC(=O)c2ccc(CS(=O)(=O)c3ccc(C)cc3)cc2)cc1,-11,0%,1,i,-42%,0%
COc1cccc(CNC(=O)CCCCCn2c(=O)[nH]c3cc(OC)c(OC)cc3c2=O)c1,·,8%,0,i,-11%,-13%
Cc1ccccc1C(=O)Nc1ccc2oc(-c3ccc(Cl)c(Cl)c3)nc2c1,·,8%,-5,i,1%,15%
CC1(Cc2ccc(C(F)(F)F)o2)C(=O)Nc2ccc(-c3cccc(C(F)(F)F)c3)cc21 (stereo unspecified),32,?,2,i,18µM*,14µM*
SMILES,DRD3 antagonist,ATXN2 expr inh,DRD3 agonist,S2 tox,HepG2 viability,TGFb SMAD3 inh
Cc1ccn2c(CC(C)(C)C)c(-c3ccc(F)cc3)nc2c1,19,?,-2,25µM*,-69%,?
COc1cc(N=c2ssnc2Cl)cc(OC)c1,-71*,-22%,-8,?,-3%,?
CC(C)C(=O)Nc1ncc(-c2cc(C(F)F)nn2-c2c(Cl)cccc2Cl)s1,·,-1%,·,·,·,·
CC(=O)N(Cc1c(C#N)c2ccccc2n1C)c1ccccc1,-1,-6%,-8,i,-1%,-1%
Cc1ccc(NC(=O)c2cccc(N3CCCS3(=O)=O)c2)cc1,·,3%,3,i,-15%,-11%
O=C(COc1ccc(S(=O)(=O)N2CCCCC2)cc1)NCc1cccnc1,13,7%,36*,i,0%,-7%
O=C(CCC(=O)Nc1ccc(F)cc1)N/N=C/c1cc([N+](=O)[O-])ccc1O,-70*,?,-17,?,-17%,-8%
Cc1ccc(C(=O)NCCN2CCN(C(=O)c3ccc(C)c(C)c3)CC2)cc1C,-98*,-20%,-28,i,1%,0%
COc1ccccc1C(NC(=O)C1CCN(CCOc2ccc(Cl)cc2)CC1)c1ccccn1 (stereo unspecified),-78*,-22%,-8,?,0%,28%
O=C(O)CC/C(=N\Nc1ccc(S(=O)(=O)N2CCOCC2)cc1[N+](=O)[O-])c1cccs1,-62*,-16%,-10,?,-15%,-14%
CN(CCC#N)c1ccc(/C=C/c2ccnc3ccccc23)cc1,·,·,·,·,-37%,?
CC(C)CN(C(=O)CN(C)S(=O)(=O)c1ccc(Cl)cc1)C1CCS(=O)(=O)C1 (stereo unspecified),-11,0%,0,i,2%,?
CCCNC(=O)c1c(O)c2c([nH]c1=O)CCCC2,-5,-7%,1,?,-17%,-14%
COc1ccc(OC)c(CN2CCCCCC2)c1,0,0%,-9,i,3%,-1%
COc1cc(NS(=O)(=O)c2ccc3c(c2)CCN3S(C)(=O)=O)cc(OC)c1,·,2%,-9,?,-3%,-38%
Cc1cc(C(=O)CN2C(=O)c3ccccc3S2(=O)=O)c(C)n1-c1ccccc1,-14,4.5µM*,-2,i,-4%,-6%
CCCCCCCCN1C(=O)[C@H](CC(=O)NCc2ccc(OC)c(OC)c2)C[C@@]2(C(=O)OCC)CCCC=C12,-15,?,-5,14µM*,·,·
Cc1ccc(-c2nc3ccc(C)cn3c2Cc2ccccc2C(F)(F)F)cc1,-13,-32%,-16,?,-83%,?
O=C(C[C@H]1CC[C@H]2[C@@H](COC[C@@H](O)CN2Cc2cc(F)ccc2F)O1)NCc1ccc(Cl)cc1,-2,·,4,·,·,·
CCC(C)[C@H]1COCCS(=O)(=O)N1Cc1ccc(Cl)cc1Cl (stereo partly specified),-12,-9%,-7,i,-32%,10µM*!
